# According to PubChem BioAssay (NCI):
# About 83,000 compounds went through this panel and 20% of them were active in at least one assay; those are over-represented in the sample as a whole.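 The endpoint reported here, percent growth, reads 100 for growth as untreated, 0 for no net growth and -100 for all cells dead.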 Unmarked numbers belong to inactive results. Activity calls are given as the source filed them. How the source made its calls: active means growth percent below 10; inactive means the rest.
# System: BT-549 breast
# Test: NCI-60 one-dose screen, 48 h (100 = growth as untreated, 0 = no growth, -100 = all killed)
# Details: 10 µM unless noted
row,Structure (SMILES),growth
1,Clc1cnc(Nc2ccc(OCCN3CCCC3)cc2)nc1NCc1ccco1,45.7%
2,COc1ccc(Oc2nc(Nc3ccc(N4CCCCC4)nc3)ncc2NC(=O)c2cc(OC)cc(OC)c2)cc1,56.5%
3,CCCn1nc(-c2ccccc2)c2c(-c3ccccc3)onc2c1=O,71.5%
4,COc1ccc(/C(C)=C(\c2ccc(Cl)cc2)c2ccc(OCCCN(C)C)cc2)cc1F,88.3%
5,CCN(CC)N=Nc1nn(C(=O)Nc2ccc(Cc3ccccc3)cc2)c2ccc(Cl)cc12,84.1%
6,C=C1C(=O)O[C@H]2[C@H]1CC/C(COC(=O)NCc1ccc(Cn3c(=O)sn(CCCCl)c3=O)cc1)=C\CC[C@@]1(C)O[C@@H]21,51.8%
7,NC(=S)N/N=C/C(=O)O,95%
8,C=C(C)[C@@H]1CC[C@]2(CNCCO)CC[C@]3(C)[C@H](CC[C@@H]4[C@@]5(C)CCC(N)[C@@](C)(CO)[C@@H]5CC[C@]43C)[C@@H]12 (some centres undefined),68.6%
9,Clc1ccc2c(NCCCN3CCN(c4nc(-n5ccnc5)nc5ccccc45)CC3)ccnc2c1,67.6%
10,O=C1C(Cl)C(c2ccccc2Cl)N1n1cnnc1 (centres undefined),97.3%
11,COC(=O)c1ccc(CSc2nnc(-c3ccncc3)o2)cc1,104%
12,C#CC[C@H](N)C(=O)O,106% [20 µM]
13,CN1CCN(C(=O)[C@]23CCC(C)(C)C[C@@H]2C2=CC[C@@H]4[C@@]5(C)Cc6c([nH]c7ccccc67)C(C)(C)[C@@H]5CC[C@@]4(C)[C@]2(C)CC3)CC1,97%
14,Cc1cc(N2CCCCC2)nc(N(CCNc2ccnc3cc(Cl)ccc23)Cc2ccccn2)n1,64.3%
15,CCN(CC)c1ccc(Nc2ccc(CC(=O)c3ccccc3)cc2)cc1,82.4%
16,COc1ccc(/C=C2\C=C(c3ccccc3)N(CCc3ccccc3)C2=O)cc1OC,80.1%
17,CCn1nc(C#Cc2c(C)ccc3c(Nc4ccc(Cl)cc4)nccc23)c2c(N)ncnc21,10.5%
18,Cc1ccc(S(=O)(=O)Nc2sccc2-c2nc(-c3ccccc3)no2)cc1,92.5%
19,CCCCCOC(=O)c1cccc(NC(=O)CN(CC)CC)c1,72.6%
20,COc1cc2oc(-c3cccc(C(=O)Nc4ccc(C#N)cc4)c3)cc(=O)c2c(O)c1OC,44.7%

row,Structure (SMILES),growth
1,COc1ccc(-n2ncn(CCCCCCn3cnn(-c4ccc(OC)cc4)c3=O)c2=O)cc1,101%
2,COc1ccc(C2CC(c3ccccc3)=NN2c2nc(C)c(C(C)=O)s2)cc1 (centres undefined),110%
3,CC(C)(C)CC(C)(C)Nc1c(-c2ccc(-c3ccccc3)cc2)nc2cnccn12,95%
4,N#Cc1cccc(-c2nc3ccccn3c2NCCN2CCOCC2)c1,93.3%
5,C=C1C(=O)O[C@H]2[C@H]1CC/C(COC(=O)/C=C/C(=O)NCc1ccc(Cn3c(=O)sn(-c4ccccc4)c3=O)cc1)=C\CC[C@@]1(C)O[C@@H]21,-3.27% (active)
6,CCC(C)NCc1ccccc1 (centres undefined),95.2%
7,CC(C)n1nc(C#Cc2cccc3cc(-c4cccc(C(F)(F)F)c4)ncc23)c2c(N)ncnc21,97.7%
8,CCNCCNc1cc(-c2ccc(C#N)cc2)c(C#N)c2nc3ccccc3n12,40.4%
9,CC[C@@H](C[C@H](CCO)c1ccccc1)c1cc2ccccc2o1,97.7%
10,CCN(CCO)CC(=O)c1cc(Cl)cc(Cl)c1Cl,93.7%
11,C=C1C(=O)O[C@H]2[C@H]1CC/C(Cn1cc(CNCCc3c[nH]c4ccc(Cl)cc34)nn1)=C\CC[C@@]1(C)O[C@@H]21,74.7%
12,C=C1c2c(C)nn(-c3ccc(N)cc3)c2N(C)C23CC1C1(C)c4c(C)nn(-c5ccc(N)cc5)c4N(C)C(C)(CC12)C3 (centres undefined),72.7%
13,COc1ccc(Nc2ncc(Br)c(NCCCNC(=O)C3CCC3)n2)cc1,-33.9% (active)
14,CC(C)n1nc(C#Cc2cccc(NC(=O)c3cccc(C(F)(F)F)c3)c2)c2c(N)ncnc21,9.72% (active)
15,COC(=O)c1ccc2oc(NC(=O)c3ccc(N4CCOCC4)c([N+](=O)[O-])c3)nc2c1,95.7%
16,COc1cc2oc(-c3cccc(C(=O)Nc4ccc(C)cc4)c3)cc(=O)c2c(OC)c1OC,36.6%
17,COc1ccc(/C=C(\C#N)n2nnc3cc(F)c(F)cc32)c(OC)c1OC,70.9%
18,C=C(CNCCc1ccc(O)cc1)[C@@H]1CC[C@]2(COC3CCCCO3)CC[C@]3(C)[C@H](CC[C@@H]4[C@@]5(C)CCC(NCCO)C(C)(C)[C@@H]5CC[C@]43C)[C@@H]12 (some centres undefined),41.2%
19,C[C@@H]1CC[C@@H]2[C@@H]1[C@H](OC(=O)c1ccc3ccccc3c1)[C@]1(C3CCCCC3)C[C@@H](OC(=O)CO)[C@@]2(C)O1,0.366% (active)
